Records with an inconclusive call do not appear. Active and inactive are the calls of the source. Unless noted, calls follow the shape of the dose curve; as a rule, active = well fitted curve in the direction sought with a large enough effect; inconclusive = small, poorly fitted or top-dose-only effect, or another doubt; inactive = no such curve, though single readings can be large; an effect the other way counts as inactive or inconclusive.
Tests used:
[1] = target: T1, Tyrosine-protein phosphatase non-receptor type substrate 1 (Homo sapiens) + Leukocyte surface antigen CD47 (Homo sapiens) (UniProt P78324+Q08722); assay: CD47-SIRPalpha protein protein interaction - HTRF assay qHTS validation (AID 1347058; active = well fitted curve in the direction sought with a large enough effect in the signal ratio, not every such curve was filed as active; the % refers to the signal ratio; also: series mostly up to about 38 µM; 0% is about no effect)
T1 sequence (P78324 whole entry, looked up, the tested form may be a part): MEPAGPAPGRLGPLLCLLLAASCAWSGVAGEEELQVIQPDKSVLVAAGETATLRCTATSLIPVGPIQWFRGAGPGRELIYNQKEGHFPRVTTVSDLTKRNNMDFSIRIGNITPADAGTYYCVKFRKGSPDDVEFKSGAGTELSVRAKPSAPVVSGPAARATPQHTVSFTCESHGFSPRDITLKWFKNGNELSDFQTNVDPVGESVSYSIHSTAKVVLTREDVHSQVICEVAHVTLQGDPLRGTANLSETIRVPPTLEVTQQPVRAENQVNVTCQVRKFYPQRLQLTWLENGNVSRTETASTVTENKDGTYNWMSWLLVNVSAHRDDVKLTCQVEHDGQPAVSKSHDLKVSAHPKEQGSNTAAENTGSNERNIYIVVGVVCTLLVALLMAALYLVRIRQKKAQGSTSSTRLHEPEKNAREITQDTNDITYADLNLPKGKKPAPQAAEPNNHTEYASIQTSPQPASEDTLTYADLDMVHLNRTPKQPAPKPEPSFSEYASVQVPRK
T1 sequence (Q08722 whole entry, looked up, the tested form may be a part): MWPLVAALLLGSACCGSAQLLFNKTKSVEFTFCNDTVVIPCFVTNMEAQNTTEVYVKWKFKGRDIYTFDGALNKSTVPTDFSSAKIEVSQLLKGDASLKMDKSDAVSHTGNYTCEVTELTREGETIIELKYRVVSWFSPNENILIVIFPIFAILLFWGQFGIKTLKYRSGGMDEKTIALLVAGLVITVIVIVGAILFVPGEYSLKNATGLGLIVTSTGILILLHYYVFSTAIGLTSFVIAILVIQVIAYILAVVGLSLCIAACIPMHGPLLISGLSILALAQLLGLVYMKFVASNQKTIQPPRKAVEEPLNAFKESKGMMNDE
How it was run: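 Soluble extracellular domains (6His-CD47, Avi-tag-biotinylated SIRPalpha) in PBS pH 7.4 with 0.05% IGEPAL CA-630. Compounds were preincubated 30 min at RT with CD47 and anti-His-Eu, then SIRPalpha and SAV-XL665 were added. TR-FRET 665/615 ratio.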

[2] = target: T1, Tyrosine-protein phosphatase non-receptor type substrate 1 (Homo sapiens) + Leukocyte surface antigen CD47 (Homo sapiens); assay: CD47-SIRPalpha protein protein interaction - Alpha assay qHTS validation (AID 1347059);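 also: bead proximity luminescence from CD47 binding SIRPalpha after compound preincubation with SIRPalpha; % is scaled to controls: 0 for no effect and ±100 for the full control effect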
How it was run: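 AlphaScreen signal between CD47-His (12.5 nM) and biotin-SIRPalpha (25 nM) soluble extracellular domains, bead-captured via Ni-NTA and streptavidin. Compounds, in 7-point titrations, met SIRPalpha 30 min before CD47; PBS pH 7.4 with 0.05% IGEPAL.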

[3] = target: Parathyroid hormone/parathyroid hormone-related peptide receptor (Homo sapiens) (UniProt Q03431); assay: qHTS for PTHR1 Agonists: Optimization Screen against the NCGC LOPAC library (AID 1347079);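 also: GloSensor cAMP luminescence in HEK-293 GP2 cells expressing human PTHR1 with IBMX; 0% is about no effect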
Sequence of Parathyroid hormone/parathyroid hormone-related peptide receptor (Homo sapiens) (Q03431 whole entry, looked up): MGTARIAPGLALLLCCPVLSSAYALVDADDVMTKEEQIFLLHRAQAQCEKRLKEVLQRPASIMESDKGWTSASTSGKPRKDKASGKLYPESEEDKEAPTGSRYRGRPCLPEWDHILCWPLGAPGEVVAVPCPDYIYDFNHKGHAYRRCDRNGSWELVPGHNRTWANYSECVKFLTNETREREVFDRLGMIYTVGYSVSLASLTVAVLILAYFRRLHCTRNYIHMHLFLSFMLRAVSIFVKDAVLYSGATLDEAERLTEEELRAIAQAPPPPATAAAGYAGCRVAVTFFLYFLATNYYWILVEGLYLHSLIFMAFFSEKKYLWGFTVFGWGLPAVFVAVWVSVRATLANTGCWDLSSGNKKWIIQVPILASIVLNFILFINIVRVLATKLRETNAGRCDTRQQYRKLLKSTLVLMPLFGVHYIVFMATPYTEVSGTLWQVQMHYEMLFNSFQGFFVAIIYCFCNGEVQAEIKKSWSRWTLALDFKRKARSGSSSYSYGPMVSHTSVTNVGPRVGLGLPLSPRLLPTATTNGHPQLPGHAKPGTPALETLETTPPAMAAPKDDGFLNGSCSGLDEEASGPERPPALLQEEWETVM
How it was run: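 Signal increase flags agonism. GP2 cells, derived from HEK-293, express human PTHR1 and a GloSensor cAMP construct.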

[4] = qHTS of pediatric cancer cell lines to identify multiple opportunities for drug repurposing: Primary screen for TC32 cells (AID 1347089); also: % is scaled to controls: 0 for no effect and ±100 for the full control effect; nearly all actives have a fitted effect of over 60% in size
How it was run: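 In the primary qHTS, MIPE compounds were tested at 11 concentrations (0.78 nM to 46 µM) and NPC compounds at 8 (0.59 nM to 46 µM) on TC32 cells for 48 h. CellTiter-Glo luminescence gave viability.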

[5] = qHTS of pediatric cancer cell lines to identify multiple opportunities for drug repurposing: Primary screen for DAOY cells (AID 1347090);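 also: series mostly up to about 46 µM; plate controls were DMSO for no effect and bortezomib for full effect; nearly all actives have a fitted effect of over 55% in size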
How it was run: (§1)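 Cell viability, CellTiter-Glo luminescence; 500-1,000 cells/well, 8- or 11-point titration, 48 h compound exposure at 37 degrees C, 5% CO2. Controls: DMSO neutral, bortezomib 2.3 µM final as positive.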

[6] = qHTS of pediatric cancer cell lines to identify multiple opportunities for drug repurposing: Primary screen for SJ-GBM2 cells (AID 1347091);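 also: plate controls were DMSO neutral control for no effect and bortezomib for full effect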
How it was run: as §1

[7] = qHTS of pediatric cancer cell lines to identify multiple opportunities for drug repurposing: Primary screen for A673 cells (AID 1347092); also: % is scaled to controls: 0 for no effect and ±100 for the full control effect; nearly all actives have a fitted effect of over 45% in size
How it was run: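 48 h compound exposure, A673, 500-1,000 cells/well, 37 degrees C/5% CO2. MIPE: 11-point, 0.78 nM-46 µM; NPC: 8-point, 0.59 nM-46 µM (final). Readout CellTiter-Glo luminescence after 15 min RT.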

[8] = qHTS of pediatric cancer cell lines to identify multiple opportunities for drug repurposing: Primary screen for SK-N-MC cells (AID 1347093); also: potency is read from the fitted curve at half-maximal effect;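 as to activity change, negative = cytotoxic: series mostly up to about 46 µM; plate controls were DMSO neutral control for no effect and bortezomib for full effect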
How it was run: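 Metabolically active cells were quantified by ATP-dependent luminescence (CellTiter-Glo, 15 min at room temperature) following 48 h treatment. Cells had been plated at 500-1,000 per well and settled for 5 h beforehand.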

[9] = qHTS of pediatric cancer cell lines to identify multiple opportunities for drug repurposing: Primary screen for BT-37 cells (AID 1347094);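 also: series mostly up to about 57 µM; plate controls were DMSO for no effect and bortezomib for full effect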
How it was run: (§2)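 Viability was measured as metabolically active cells after 48 hours of treatment, read by CellTiter-Glo luminescence. Compounds were tested at multiple final concentrations, giving concentration-response curves.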

[10] = qHTS of pediatric cancer cell lines to identify multiple opportunities for drug repurposing: Primary screen for NB-EBc1 cells (AID 1347095);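 also: plate controls were DMSO neutral control for no effect and bortezomib for full effect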
How it was run: as §2

[11] = qHTS of pediatric cancer cell lines to identify multiple opportunities for drug repurposing: Primary screen for U-2 OS cells (AID 1347096);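 also: plate controls were DMSO wells for no effect and bortezomib positive control wells for full effect; nearly all actives have a fitted effect of over 50% in size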
How it was run: (§3)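 Cells (500-1,000/well) rested 5 h, then received compounds for 48 h; metabolically active cells were measured by CellTiter-Glo luminescence. Final concentrations spanned up to 46 µM (MIPE, 11-point) or 0.59 nM-46 µM (NPC, 8-point) in primary screens, 11-point in follow-ups.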

[12] = qHTS of pediatric cancer cell lines to identify multiple opportunities for drug repurposing: Primary screen for Saos-2 cells (AID 1347097); also: nearly all actives have a fitted effect of over 40% in size; also: potency is read from the fitted curve at half-maximal effect; as to activity change, negative = cytotoxic: % is scaled to controls: 0 for no effect and ±100 for the full control effect
How it was run: as §2

[13] = qHTS of pediatric cancer cell lines to identify multiple opportunities for drug repurposing: Primary screen for SK-N-SH cells (AID 1347098); also: nearly all actives have a fitted effect of over 65% in size; also: potency is read from the fitted curve at half-maximal effect; as to activity change, negative = cytotoxic: % is scaled to controls: 0 for no effect and ±100 for the full control effect
How it was run: as §3

[14] = qHTS of pediatric cancer cell lines to identify multiple opportunities for drug repurposing: Primary screen for NB1643 cells (AID 1347099); also: nearly all actives have a fitted effect of over 50% in size; also: potency is read from the fitted curve at half-maximal effect;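 as to activity change, negative = cytotoxic: plate controls were DMSO neutral control for no effect and bortezomib positive control for full effect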
How it was run: as §2

[15] = qHTS of pediatric cancer cell lines to identify multiple opportunities for drug repurposing: Primary screen for LAN-5 cells (AID 1347100);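 also: plate controls were DMSO neutral control for no effect and bortezomib positive control for full effect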
How it was run: as §3

[16] = qHTS of pediatric cancer cell lines to identify multiple opportunities for drug repurposing: Primary screen for BT-12 cells (AID 1347101); also: nearly all actives have a fitted effect of over 25% in size; also: potency is read from the fitted curve at half-maximal effect;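 as to activity change, negative = cytotoxic: plate controls were DMSO for no effect and bortezomib positive control for full effect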
How it was run: as §3

[17] = qHTS of pediatric cancer cell lines to identify multiple opportunities for drug repurposing: Primary screen for Rh18 cells (AID 1347102); also: nearly all actives have a fitted effect of over 65% in size; also: potency is read from the fitted curve at half-maximal effect; as to activity change, negative = cytotoxic: % is scaled to controls: 0 for no effect and ±100 for the full control effect
How it was run: as §3

[18] = qHTS of pediatric cancer cell lines to identify multiple opportunities for drug repurposing: Primary screen for OHS-50 cells (AID 1347103); also: nearly all actives have a fitted effect of over 40% in size; also: potency is read from the fitted curve at half-maximal effect;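 as to activity change, negative = cytotoxic: plate controls were DMSO neutral control for no effect and bortezomib positive control for full effect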
How it was run: as §3

[19] = qHTS of pediatric cancer cell lines to identify multiple opportunities for drug repurposing: Primary screen for RD cells (AID 1347104); also: nearly all actives have a fitted effect of over 55% in size; also: potency is read from the fitted curve at half-maximal effect;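 as to activity change, negative = cytotoxic: plate controls were DMSO for no effect and bortezomib for full effect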
How it was run: as §2

NC(=O)c1ncn([C@@H]2O[C@H](CO)[C@@H](O)[C@H]2O)c1O
inactive: outcome [1] | Potency [2] | outcome [3] | Potency [4] | Potency [5] | Potency [6] | Potency [7] | Potency [8] | Potency [9] | Potency [10] | Potency [11] | Potency [12] | Potency [13] | Potency [14] | Potency [15] | Potency [16] | Potency [17] | Potency [18] | Potency [19]

CCCCNc1ccc(C(=O)OCCN(C)C)cc1
inactive: outcome [1] | Potency [2] | outcome [3] | Potency [4] | Potency [5] | Potency [6] | Potency [7] | Potency [8] | Potency [9] | Potency [10] | Potency [11] | Potency [12] | Potency [13] | Potency [14] | Potency [15] | Potency [16] | Potency [19]

CN=C(NC#N)NCCSCc1nc[nH]c1C
inactive: outcome [1] | Potency [2] | outcome [3] | Potency [4] | Potency [5] | Potency [6] | Potency [7] | Potency [9] | Potency [10] | Potency [11] | Potency [13] | Potency [14] | Potency [15] | Potency [16] | Potency [17] | Potency [18] | Potency [19]

CN/C(=C\[N+](=O)[O-])NCCSCc1ccc(CN(C)C)o1
inactive: outcome [1] | Potency [2] | outcome [3] | Potency [4] | Potency [5] | Potency [6] | Potency [9] | Potency [10] | Potency [11] | Potency [12] | Potency [13] | Potency [15] | Potency [16] | Potency [17] | Potency [18]
active: Potency [8] 0.001 µM | Potency [14] 37.6 µM

CCNC(=O)N1CCN(CCCC(c2ccc(F)cc2)c2ccc(F)cc2)CC1
inactive: outcome [1] | Potency [2] | outcome [3] | Potency [4] | Potency [6] | Potency [7] | Potency [10] | Potency [11] | Potency [12] | Potency [14] | Potency [15] | Potency [17] | Potency [19]
active: Potency [13] 30.7 µM

Cc1nc2sccn2c(=O)c1CCN1CCC(=C(c2ccc(F)cc2)c2ccc(F)cc2)CC1
inactive: outcome [1] | Potency [2] | outcome [3] | Potency [4] | Potency [9] | Potency [11] | Potency [14] | Potency [15] | Potency [17]
active: Potency [18] 27.6 µM

CN(C)CCCN1c2ccccc2Sc2ccc(C(F)(F)F)cc21
active: Potency [16] 4.9 µM | Potency [18] 24.6 µM
inactive: outcome [3] | Potency [5] | Potency [11]

O=C(CCCN1CCC(O)(c2cccc(C(F)(F)F)c2)CC1)c1ccc(F)cc1
inactive: outcome [1] | Potency [2] | outcome [3] | Potency [4] | Potency [9] | Potency [10] | Potency [11] | Potency [13] | Potency [14] | Potency [15]

NCCCNCCSP(=O)(O)O
inactive: outcome [1] | Potency [2] | outcome [3] | activity change, negative = cytotoxic [4] 10.8% [at 9.17 µM] | activity change, negative = cytotoxic [6] 14.1% [at 9.22 µM] | activity change, negative = cytotoxic [7] 5.74% [at 9.22 µM] | activity change, negative = cytotoxic [8] -14.6% [at 9.22 µM] | activity change, negative = cytotoxic [9] 7.29% [at 11.5 µM] | activity change, negative = cytotoxic [10] 10.2% [at 9.22 µM] | activity change, negative = cytotoxic [11] 2.93% [at 9.22 µM] | activity change, negative = cytotoxic [12] -20.9% [at 9.22 µM] | activity change, negative = cytotoxic [13] -0.785% [at 11.4 µM] | activity change, negative = cytotoxic [14] 7.51% [at 9.22 µM] | activity change, negative = cytotoxic [15] 27.4% [at 9.22 µM] | activity change, negative = cytotoxic [16] 8.37% [at 11.5 µM] | activity change, negative = cytotoxic [18] 5.02% [at 11.5 µM] | activity change, negative = cytotoxic [19] 5.99% [at 9.22 µM]

O=C1CC2(CCCC2)CC(=O)N1CCCCN1CCN(c2ncccn2)CC1
inactive: outcome [1] | Potency [2] | outcome [3] | Potency [5] | Potency [6] | Potency [7] | Potency [8] | Potency [9] | Potency [10] | Potency [11] | Potency [12] | Potency [13] | Potency [14] | Potency [15] | Potency [16] | Potency [17] | Potency [18] | Potency [19]

C(=C\c1ccccc1)/CN1CCN(C(c2ccccc2)c2ccccc2)CC1
active: Potency [18] 27.6 µM
inactive: outcome [1] | Potency [2] | outcome [3] | Potency [4] | Potency [9] | Potency [11] | Potency [13] | Potency [14] | Potency [15] | Potency [16] | Potency [17]

COCC(=O)O[C@]1(CCN(C)CCCc2nc3ccccc3[nH]2)CCc2cc(F)ccc2[C@@H]1C(C)C
inactive: outcome [1] | Potency [2] | outcome [3] | Potency [5] | Potency [14]
active: Potency [12] 26.6 µM | Potency [13] 19.4 µM | Potency [18] 21.9 µM | Potency [19] 26.6 µM

NC(=Nc1ccccc1)Nc1ccccc1
inactive: Potency [4] | Potency [5] | Potency [6] | Potency [7] | Potency [8] | Potency [9] | Potency [10] | Potency [11] | Potency [12] | Potency [13] | Potency [14] | Potency [15] | Potency [16] | Potency [17] | Potency [18] | Potency [19]

CCO/C([O-])=N/c1c[n+](N2CCOCC2)no1
inactive: Potency [2] | outcome [3] | Potency [4] | Potency [5] | Potency [6] | Potency [7] | Potency [8] | Potency [9] | Potency [10] | Potency [11] | Potency [12] | Potency [13] | Potency [14] | Potency [15] | Potency [16] | Potency [17] | Potency [18] | Potency [19]

CCN(CC)CCCN(c1ccccc1)C1Cc2ccccc2C1
inactive: outcome [1] | Potency [2] | outcome [3] | Potency [4] | Potency [9] | Potency [10] | Potency [11] | Potency [12] | Potency [14] | Potency [17]

CCOC(=O)C1=C(C)NC(C)=C(C(=O)OC)C1c1cccc(Cl)c1Cl (stereo not given)
inactive: outcome [1] | Potency [2] | outcome [3] | Potency [4] | Potency [6] | Potency [7] | Potency [9] | Potency [10] | Potency [11] | Potency [12] | Potency [14] | Potency [15] | Potency [19]

COCCOC(=O)C1=C(C)NC(C)=C(C(=O)OC(C)C)C1c1cccc([N+](=O)[O-])c1 (stereo not given)
active: Potency [17] 18.8 µM | Potency [18] 24.6 µM
inactive: Potency [2] | outcome [3] | Potency [4] | Potency [11] | Potency [13] | Potency [14]
